Records with an inconclusive call do not appear. Entries that show only a call come without a potency. Values without a mark were called inactive. The source made the active and inactive calls. The call rests on the fitted dose curve; in most records, active means well fitted curve in the direction sought with a large enough effect in the repeat runs; inconclusive means weak or mixed curves; inactive means no such curve, though single readings can be large; an effect the other way counts as inactive or inconclusive.
Columns and labels:
[1] = A CellTox Green Cytotoxicity Assay to monitor cytotoxicity in HEK293 cells - 24 hour (AID 1224875); further: nearly all actives have a fitted effect of over 45% in size; further: potency means the concentration at half of the fitted maximal effect
Outline: (§1)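 Real-time, in one plate: 600 HEK293 cells/well with dead-cell DNA dye, pinned compound after 5 h, 37 C incubation over 40 h; viable cells give no appreciable fluorescence.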

[2] = A CellTox Green Cytotoxicity Assay to monitor cytotoxicity in HepG2 cells - 16 hour (AID 1224876); further: nearly all actives have a fitted effect of over 45% in size; further: potency means the concentration at half of the fitted maximal effect
Outline: (§2)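 Cytotoxicity was tracked as dead-cell DNA fluorescence in HepG2 cells treated with test compounds at 37 C; each time-point value comes from one kinetic series spanning 0, 8, 16, 24, 32 and 40 h.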

[3] = A CellTox Green Cytotoxicity Assay to monitor cytotoxicity in HepG2 cells - 24 hour (AID 1224878); further: nearly all actives have a fitted effect of over 45% in size; further: potency means the concentration at half of the fitted maximal effect
Outline: as §2

[4] = A CellTox Green Cytotoxicity Assay to monitor cytotoxicity in HepG2 cells - 40 hour (AID 1224879); further: nearly all actives have a fitted effect of over 40% in size; further: potency means the concentration at half of the fitted maximal effect
Outline: as §2

[5] = qHTS RealTime-Glo MT Cell Viability Assay in HEK293 cells - 0 hour (AID 1224880); further: top concentration of the series differs between compounds; nearly all actives have a fitted effect of over 45% in size
Outline: (§3)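 Kinetic, non-lysing viability readout. Seed HEK293 (600/well) with reagent, incubate 5 h at 37 C/5% CO2, pin 23 nL compound in DMSO, incubate at 37 C, read luminescence at 0, 8, 16, 24, 32, 40 h.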

[6] = A CellTox Green Cytotoxicity Assay to monitor cytotoxicity in HEK293 cells - 32 hour (AID 1224881); further: nearly all actives have a fitted effect of over 40% in size; further: potency means the concentration at half of the fitted maximal effect
Outline: as §1

[7] = qHTS RealTime-Glo MT Cell Viability Assay in HepG2 cells - 32 hour (AID 1224877); further: nearly all actives have a fitted effect of over 55% in size; further: potency means the concentration at half of the fitted maximal effect
Outline: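 Luminescence read-out: viable HepG2 cells reduce a prosubstrate to a NanoLuc substrate, giving a signal proportional to live cell number. Reads taken at 0, 8, 16, 24, 32 and 40 h of compound exposure at 37 C.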

[8] = qHTS RealTime-Glo MT Cell Viability Assay in HEK293 cells - 40 hour (AID 1224874); settings: RealTime-Glo luminescence; max response: stronger effect = lower value; further: nearly all actives have a fitted effect of over 50% in size; further: potency means the concentration at half of the fitted maximal effect
Outline: as §3

[9] = qHTS RealTime-Glo MT Cell Viability Assay in HepG2 cells - 8 hour (AID 1224873); further: nearly all actives have a fitted effect of over 55% in size; further: potency means the concentration at half of the fitted maximal effect
Outline: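 HepG2 cells mixed with RealTime-Glo MT reagents (NanoLuc plus cell-permeant prosubstrate) were seeded at 600 cells/well, incubated 5 h at 37 C/5% CO2, then pinned with compounds in DMSO; nonlytic luminescence tracked viability during 40 h treatment.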

| SMILES | Potency [1] | Potency [2] | Potency [3] | Potency [4] | Potency [5] | Potency [6] | Potency [7] | max response [8] [%] | Potency [9] | Potency [8] |
| --- | --- | --- | --- | --- | --- | --- | --- | --- | --- | --- |
| Clc1ccc(CSC(Cn2ccnc2)c2ccc(Cl)cc2Cl)cc1 (centres undefined) | inactive | inactive | inactive | inactive | inactive | inactive | – | – | – | – |
| CN(C)c1ccc(N=Nc2ccccc2)cc1 | – | – | inactive | inactive | inactive | – | inactive | – | – | – |
| C[C@@H]1O[C@@H](O[C@H]2C[C@@H](O)[C@]3(CO)[C@H]4[C@H](O)C[C@]5(C)[C@@H](C6=CC(=O)OC6)CC[C@]5(O)[C@@H]4CC[C@]3(O)C2)[C@H](O)[C@H](O)[C@H]1O | inactive | inactive | inactive | inactive | – | inactive | – | – | – | – |
| Nc1ccccc1C(=O)Oc1ccc2ccccc2c1 | inactive | inactive | – | – | – | inactive | inactive | -20.2 | – | – |
| O=S(=O)(c1ccc(Cl)cc1)c1ccc(Cl)cc1 | – | inactive | inactive | inactive | – | – | inactive | – | – | – |
| Oc1ccc(C2(c3ccc(O)cc3)c3ccccc3-c3ccccc32)cc1 | inactive | – | 61.6 µM (active) | 61.6 µM (active) | inactive | inactive | – | – | 49 µM (active) | – |
| Cc1c(Cl)c(=O)oc2cc(OP(=O)(OCCCl)OCCCl)ccc12 | inactive | inactive | inactive | inactive | inactive | inactive | inactive | – | – | – |
| CC(Cl)CN(C)C (centres undefined) | – | – | inactive | inactive | – | – | inactive | – | inactive | – |
| c1ccc(Nc2ccc3ccccc3c2)cc1 | inactive | inactive | – | 48.7 µM (active) | inactive | inactive | inactive | – | – | – |
| CC(C)(COCC1CO1)COCC1CO1 (centres undefined) | inactive | inactive | – | inactive | inactive | inactive | inactive | – | inactive | – |
| Nc1ccc(Cl)cc1C(=O)c1ccccc1 | – | inactive | inactive | inactive | – | – | inactive | – | inactive | – |
| CC1(C)CC/C(=C/c2ccc(Cl)cc2)C1(O)Cn1cncn1 (centres undefined) | inactive | inactive | – | – | inactive | – | inactive | – | inactive | – |
| CC(C)[C@H](C(=O)O[C@H](C#N)c1cccc(Oc2ccccc2)c1)c1ccc(Cl)cc1 | inactive | inactive | inactive | inactive | inactive | inactive | inactive | – | – | – |
| O=C1NCN(c2ccccc2)C12CCN(CC1COc3ccccc3O1)CC2 (centres undefined) | inactive | inactive | inactive | inactive | inactive | inactive | inactive | – | – | – |
| ClCc1ccccc1CCl | inactive | inactive | – | – | inactive | – | inactive | – | inactive | – |
| COc1cccc2c1C(=O)c1c(O)c3c(c(O)c1C2=O)C[C@@](O)(C(=O)CO)CC3OC1CC(N2CCOC(OC)C2)C(O)C(C)O1 (some centres undefined) | inactive | 23.9 µM (active) | – | 0.0425 µM (active) | inactive | inactive | 0.0425 µM (active) | – | – | 0.0213 µM (active) |
| COC(=O)N(C(=O)N1COC2(C(=O)OC)Cc3cc(Cl)ccc3C2=N1)c1ccc(OC(F)(F)F)cc1 (centres undefined) | inactive | inactive | inactive | inactive | – | inactive | inactive | – | inactive | – |
| [Cl][Sb]([Cl])[Cl] | inactive | inactive | inactive | – | inactive | inactive | inactive | – | inactive | – |
| Oc1cc(Cl)c(Cl)c(Cl)c1 | inactive | – | inactive | – | inactive | 11.7 µM (active) | inactive | – | inactive | – |
| Clc1ccc(CCC(Cn2ccnc2)Sc2c(Cl)cccc2Cl)cc1 (centres undefined) | inactive | – | – | 10.7 µM (active) | inactive | inactive | – | – | – | 8.49 µM (active) |
| Oc1cccc(-c2ccccc2)c1 | inactive | – | inactive | inactive | inactive | inactive | inactive | – | inactive | – |
| Cc1cc(SCc2sc(-c3ccc(C(F)(F)F)c(F)c3)nc2C)ccc1OCC(=O)O | inactive | inactive | – | inactive | inactive | inactive | inactive | – | inactive | – |
| C=CC(=O)OCCCCOC(=O)C=C | – | inactive | inactive | 49 µM (active) | inactive | 43.6 µM (active) | 49 µM (active) | – | – | 34.7 µM (active) |
| CCOCn1c(-c2ccc(Cl)cc2)c(C#N)c(Br)c1C(F)(F)F | inactive | inactive | 17.4 µM (active) | 12.3 µM (active) | inactive | – | – | – | – | 4.36 µM (active) |
| O=[N+]([O-])c1ccc(Oc2ccc(C(F)(F)F)cc2[N+](=O)[O-])cc1 | inactive | – | inactive | inactive | inactive | inactive | inactive | – | – | 17.4 µM (active) |
| Clc1ccc(C(Cl)(Cl)Cl)c(Cl)c1 | – | inactive | – | – | inactive | – | inactive | – | inactive | – |
| O=CC(Br)(Br)Br | – | – | 48.8 µM (active) | 43.5 µM (active) | inactive | – | 43.5 µM (active) | – | – | 2.45 µM (active) |
| CC(Cc1ccc(C(C)(C)C)cc1)CN1C[C@@H](C)O[C@@H](C)C1 (some centres undefined) | 49 µM (active) | – | – | – | inactive | 49 µM (active) | inactive | – | inactive | – |
| COC(=O)N(C(=O)N1CO[C@@]2(C(=O)OC)Cc3cc(Cl)ccc3C2=N1)c1ccc(OC(F)(F)F)cc1 | inactive | inactive | – | inactive | inactive | inactive | inactive | – | – | – |

Source: PubChem BioAssay (Tox21)
